In PubChem BioAssay (NCI):
About 79,000 compounds went through this panel and 15% of them were active in at least one assay; those are over-represented in the sample as a whole. Cut-off read from the data, not from the text of the source: active = growth inhibition above about 70%; inactive = the rest.

What was measured:
[1] = NCI Yeast Anticancer Drug Screen. Data for the rad50 strain (AID 155);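 note: 0% = growth of vehicle-only cultures of the same strain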; conditions: S. cerevisiae rad50 strain growth inhibition; at 50.0 µM; stronger effect = higher value
In short: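 Growth of the mutant yeast was measured after compound exposure and referenced to vehicle-treated cultures.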

[2] = NCI Yeast Anticancer Drug Screen. Data for the mec2-1 strain (AID 157); conditions: S. cerevisiae mec2-1 strain, at 50.0 µM, stronger effect = higher value
In short: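 mec2-1 yeast strain, carrying an alteration in DNA damage repair or cell cycle control, was exposed to compounds; growth inhibition was measured relative to vehicle-treated controls.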

[3] = NCI Yeast Anticancer Drug Screen. Data for the sgs1 mgt1 strain (AID 161);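 note: 0% = growth of cultures given vehicle only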; conditions: S. cerevisiae sgs1 mgt1 strain, at 50.0 µM, stronger effect = higher value
In short: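 Percent growth inhibition was derived by comparing compound-exposed mutant yeast with vehicle-exposed cultures. The strain carries alterations in DNA damage repair.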

[4] = NCI Yeast Anticancer Drug Screen. Data for the cln2 rad14 strain (AID 165);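 note: 0% = growth equal to vehicle treated cultures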; conditions: S. cerevisiae cln2 rad14 strain, at 50.0 µM, stronger effect = higher value
In short: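 Yeast carrying cln2 and rad14 alterations (cell cycle control and DNA damage repair) were exposed to compounds. Growth inhibition was measured against vehicle-treated controls.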

[5] = NCI Yeast Anticancer Drug Screen. Data for the bub3 strain (AID 167); conditions: S. cerevisiae bub3 mutant strain, at 50.0 µM, stronger effect = higher value
In short: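 Whole-cell yeast assay. The mutant strain was incubated with compounds, and growth inhibition was determined by comparison with vehicle-treated cells.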

[6] = NCI Yeast Anticancer Drug Screen. Data for the mlh1 rad18 strain (AID 175); conditions: S. cerevisiae mlh1 rad18 strain growth inhibition; at 50.0 µM; stronger effect = higher value
In short: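 Growth inhibition of the yeast strain was measured after compound exposure and expressed relative to vehicle-treated controls. The strain carries defined defects in DNA damage repair.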

Measured: growth inhibition

Cc1cccc(/C=C(\C#N)C(=O)c2ccccc2)c1
inactive: [1] -10.6% | [2] 15.3% | [3] -13.6% | [4] 5.75% | [5] -5.25% | [6] 21.2%

Cc1oc([N+](=O)[O-])cc1C(=O)O
inactive: [1] 10.5% | [2] 7.5% | [3] -1.65% | [4] -69.7% | [5] -20.1% | [6] -8.25%

Cc1ccc(S(=O)(=O)c2ccccc2C)s1
inactive: [1] -9% | [2] -32.5% | [3] -16.4% | [4] 11.5% | [5] -14.6% | [6] -12.1%

CCOC(=O)C(C)N1CCCCCCC1 (stereo unspecified)
inactive: [1] -19.9% | [2] -13.5% | [3] -2.3% | [4] -26.2% | [5] -6.15% | [6] -0.8%

Cc1ccccc1N=Cc1ccccc1[N+](=O)[O-]
inactive: [1] 17.1% | [2] 9.65% | [3] -1.1% | [4] -22.2% | [5] -0.6% | [6] 8.1%

COc1ccc2c(c1)CCCN2C(N)=Nc1ccc([N+](=O)[O-])cc1
inactive: [1] -4.2% | [2] -4.4% | [3] -1.45% | [4] -55.8% | [5] -1.95% | [6] -7.7%

O=c1[nH]c(=O)n(C2OC(COP(=O)(O)OP(=O)(O)O)C(O)C2O)cc1F (stereo unspecified)
inactive: [1] 1.4% | [2] -2.7% | [3] -11.4% | [4] -31.3% | [5] 0.75% | [6] -7%

COC(=O)C(OC)(OC)C(O)c1ccccc1 (stereo unspecified)
inactive: [1] 34.4% | [2] 4.6% | [3] 49% | [4] 4.95% | [5] -9.35% | [6] 6.8%

Cc1ccc(NC(=O)C(=O)CC(=O)c2c(C)n([O-])c3ccccc3[n+]2=O)cc1C
inactive: [1] -6.2% | [2] -1.55% | [3] 1.25% | [4] 9.35% | [5] 0.2% | [6] 11.9%

COc1ccc(-n2cc3c(=O)nccc-3c3ccccc32)cc1OC
inactive: [1] -9.3% | [2] -12.8% | [3] 1.2% | [4] -10.6% | [5] -18.6% | [6] -0.6%

NC(=O)CCP(=O)(CCC(N)=O)CCC(N)=O
inactive: [1] 3.8% | [2] -2.3% | [3] 1.2% | [4] 0.8% | [5] -2.95% | [6] 2.4%

CN(C(=O)Sc1ccc([N+](=O)[O-])cc1)c1ccc([N+](=O)[O-])cc1
inactive: [1] 1.3% | [2] 15.2% | [3] 9.8% | [4] 4.05% | [5] 31.4% | [6] 21.3%

OC(CSCc1ccccc1)c1ccccc1 (stereo unspecified)
inactive: [1] -17.8% | [2] 2.45% | [3] -7.95% | [4] -43% | [5] -2.2% | [6] 3.1%

Nc1ccc(OCC(O)CN2CCN(c3ccccc3)CC2)cc1 (stereo unspecified)
inactive: [1] 7.45% | [2] 4.15% | [3] 6.65% | [4] -3.85% | [5] 10.6% | [6] 4.1%

CCOC(=O)C(Cc1cccc2ccccc12)(NC(C)=O)C(=O)OCC
inactive: [1] -7.5% | [2] -4.55% | [3] -5.95% | [4] -31.9% | [5] 16.5% | [6] -14.8%

O=C(OCc1ccc([N+](=O)[O-])cc1)N1c2ccccc2[C@@]23O[C@]24CCC[C@H]3C#C/C=C\C#C[C@H]14
inactive: [1] 22.1% | [2] 25.2% | [3] 2.45% | [4] -13.6% | [5] 9.85% | [6] -32.6%

COCCOC(=O)Nc1c(Cl)cccc1Cl
inactive: [1] 1.45% | [2] -18.5% | [3] -8.35% | [4] 5.3% | [5] -25.6% | [6] -8.2%

O=C(O)c1ccc(OS(=O)(=O)c2ccccc2)cc1
inactive: [1] 26.5% | [2] 8.1% | [3] 39.7% | [4] 22.4% | [5] 46.9% | [6] 16.3%

C/C(=N/NC(N)=S)c1cn[nH]c1C
inactive: [1] -64.3% | [2] -19.9% | [3] -16.1% | [4] -55.4% | [5] 4.5% | [6] -1.6%

O=C(OCC(OC(=O)c1ccccc1)C1CC(C(O)C2CCCCC2)C(=O)O1)c1ccccc1 (stereo unspecified)
inactive: [1] 5.25% | [2] 22.1% | [3] 45.9% | [4] 10.2% | [5] 22.2% | [6] 30.6%

O=C(NC1CC12c1ccccc1-c1ccccc12)Oc1ccc2ccccc2c1 (stereo unspecified)
inactive: [1] 68.4% | [2] 18.8% | [3] 60.9% | [4] 45.8% | [5] 55.2% | [6] 57.4%
